The values that follow come from PubChem BioAssay AID2241 (Broad Institute, 2010).

Hit rate of the full screen: of about 21,000 compounds, about 110 (0.52%) were called active. The sample as a whole holds a higher share of actives than the screen did. Unmarked numbers belong to inactive results.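 Rule for the calls: active = most replicate scores above 10, or exactly half above 10 with mean activity above 10; inconclusive = mean activity below 10 while half the replicates exceed 10; inactive = most replicate scores below 10.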

A short description of this assay: inducers of caspase activity in MEF A1-2A-BIM cells, primary screen, A1 inhibitor project, cell-based, CaspaseGlo luminescence (AID 2241).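 Note: effector caspase 3 and 7 activity cleaving a DEVD luciferin substrate.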 As to conditions: caspase-Glo luminescence, 3 h, active compounds read high, percent of clofoctol signal, DMSO as zero, concentration not given here.
For the molecule `C[C@H]1CN([C@@H](C)CO)C(=O)c2cc(NS(C)(=O)=O)ccc2O[C@@H]1CN(C)S(=O)(=O)c1ccc(Cl)cc1`, the caspase activation was -0.347%.

On to `CCSC1=C(C#N)C(=O)NCS1`, for which the caspase activation is 0.116%.

Consider `Clc1ccc(N2CCCCCCC2)nn1`, for which the caspase activation is 0.981%.

For the molecule `COc1ccc(S(=O)(=O)N(C)C[C@@H]2Oc3ccc(NC(=O)Nc4c(C)noc4C)cc3C(=O)N([C@H](C)CO)C[C@@H]2C)cc1`, the caspase activation is -0.0515%.

Turning to `O=C(COC(=O)c1cc2ccccc2oc1=O)c1ccccc1`, the caspase activation was -0.224%.

`Fc1cc(F)cc(NC(=S)NCCN(C2CCCCC2)C2CCCC2)c1`: the caspase activation was -0.0874%.

Turning to `CC1(C)Cc2c(sc3ncn4nc(COc5ccc(Cl)cc5)nc4c23)C(C)(C)N1`, the caspase activation is 0.338%.

As for `CC(C)(C)c1ccc(/C=C/C(=O)NC2CCS(=O)(=O)C2)cc1` (centres undefined), the caspase activation was -0.861%.

Regarding `CC(=O)Oc1ccc2occ(C(=O)c3cc4ccccc4o3)c2c1`, the caspase activation was -5.48%.

For `C[C@H]1CN([C@@H](C)CO)C(=O)c2cc(NC(=O)C3CC3)ccc2O[C@@H]1CN(C)Cc1ccc(Oc2ccccc2)cc1`, the caspase activation is 0.539%.

`O=C(NCN1CCCCC1)C12CC3CC(CC(C3)C1)C2`: the caspase activation is 0.282%.

As for `C[C@@H]1CN([C@@H](C)CO)C(=O)c2cc(NS(=O)(=O)c3ccccc3)ccc2O[C@H]1CN(C)CC1CCCCC1`, the caspase activation is -0.065%.

On to `O=C(CNC(=S)N(Cc1ccccc1)Cc1ccccc1F)N1CCCC1`, for which the caspase activation was 0.68%.

In the case of `CC(=O)Oc1ccc(C2OCC3C(C)C=C(C)C2C3C)cc1` (centres undefined), the caspase activation is 0.946%.

`Cc1ccc(C(=O)NC(NCc2ccco2)(C(F)(F)F)C(F)(F)F)cc1`: the caspase activation was -0.256%.

As to `C[C@@H]1CN([C@@H](C)CO)C(=O)c2cc(NS(=O)(=O)c3ccccc3)ccc2O[C@H]1CN(C)S(=O)(=O)c1ccc(Cl)cc1`, the caspase activation is 0.207%.

On to `C[C@H](CO)N1C[C@H](C)[C@H](CN(C)Cc2ccc(-c3ccccc3)cc2)Oc2ccc(NS(=O)(=O)c3ccccc3)cc2C1=O`, for which the caspase activation is 0.241%.

For the molecule `CCOc1ccc2c(c1)sc(=NC(=O)c1cc3ccccc3cc1OC)n2C`, the caspase activation was 1.85%.

Take `COC(=O)C1=C(C)Nc2c(c(=O)n(C)c(=O)n2C)C1c1cccc(OCc2ccccc2)c1` (centres undefined): the caspase activation was 0.0517%.

On to `CCc1ccc(NC(=O)CN(C)S(=O)(=O)c2cc(Br)cnc2N)cc1`, for which the caspase activation was -0.325%.

As to `C[C@@H]1CN([C@H](C)CO)C(=O)c2cc(NS(=O)(=O)c3ccc(F)cc3)ccc2O[C@@H]1CN(C)C(=O)Nc1cccc2ccccc12`, the caspase activation was -0.274%.

Consider `CCOC(=O)c1cnc2cc(C(F)(F)F)ccc2c1N1CCCCCC1`, for which the caspase activation is 0.00836%.

Consider `CN(c1ncnc2c1cnn2-c1ccc(Cl)cc1)C1CCCCC1`, for which the caspase activation is -2.01%.

Consider `C[C@@H]1CN([C@@H](C)CO)C(=O)c2cc(NC(=O)Cc3ccccc3)ccc2O[C@@H]1CN(C)S(=O)(=O)c1ccccc1`, for which the caspase activation was 0.193%.
